eIF4E-4G inh: eIF4E–eIF4G protein interaction inhibitors, primary screen, biochemical, uHTS, TR-FRET, eIF4GI fragment; inhibition, % at 21.7 µM; 220,000 tested, 0.37% active; TR-FRET eIF4E-eIF4GI(517-606) binding, 2 h;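 active = inhibition above about 30%, limit read from the data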;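 also: 0% = full FRET control wells and 100% = background wells lacking eIF4GI fragment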
Autophagy HCS: autophagy modulators in MEF cells, primary screen, imaging, high-content, MEF GFP-LC3. calls only at 10 µM (by protocol). AID 463193, 2010. MEF GFP-LC3 puncta imaging; test concentration mostly 10 µM. 190,000 tested, 0.98% active;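 active = percentage of spot-positive cells more than 3 SD above its plate mean, without a fluorescence outlier flag or 80% toxicity; inconclusive = no clear call, values can overlap the other calls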;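 also: spot-positive cell cutoff set from DMSO-treated cells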
Insulin prom up: insulin promoter activators in MIN6 cells, imaging, high-content screening, mouse beta cells; 190,000 tested, 0.3% active; MIN6 insulin promoter-GFP reporter; active compounds read high; z-score at 5 µM;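 active = z-score above 3 at 5 µM with at least 500 cells counted in the well; inconclusive = wells under 500 cells, flagged as cytotoxic or low count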
INS promoter inh: inhibitors of insulin promoter-driven GFP, primary screen, imaging, TRM-6 cells (human fetal islet line), eGFP reporter, cell count; reporter expression induced with tamoxifen; inhibition, % at 2 µM; 130,000 tested, 0.9% active; AID 1273, 2008;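 active = inhibition above the mean plus 3 SD, with well images judged a real hit on visual review, cut at about 60% in these data, passing the limit was not always enough; inconclusive = inhibition over the cutoff but images rejected on review; inactive = inhibition not above the cutoff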
PERK inh: block of dimerizer-induced PERK translation repression, primary screen, PERK inhibitor project, CHO PERK-DD cells, SEAP luminescence, HTS; Eukaryotic translation initiation factor 2-alpha kinase 3 (Homo sapiens), Q9NZJ5; CHO PERK-DD fusion, SEAP luminescence translation reporter; inhibition, % at 5.6 µM; 220,000 tested, 0.17% active; AID 1416, 2008;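 active = inhibition above the mean inhibition of all tested compounds plus 3 SD, set separately per screening campaign, cut at about 2.9% in these data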;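 also: PERK kinase domain activated by AP20187 dimerizer at 100 nM; 0% = DMSO with dimerizer and 100% = rapamycin at 8.4 µM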
The depositor's hits bear a star; i = inactive; ? = inconclusive; . = no result given; + = active, no number; ! = repeats disagree; [ ] = remark or other dose. In the library only some 2% were active in any assay of this set; here they are far more common.

SMILES	eIF4E-4G inh	Autophagy HCS	Insulin prom up	INS promoter inh	PERK inh
COc1ccc(OC)c(C2CC(=O)c3c([nH]c(C(=O)OC(C)C)c3C)C2)c1 (centres undefined)	-3.1	+	0.53	.	-0.2
COC(=O)c1ccccc1NC(=O)C1CC(=O)N(c2ccc(F)cc2)C1 (centres undefined)	2.9	i	1.46	71.4*	-0.2
O=C(C1CCC1)N1CCC(O)(c2cccc(F)c2)CC1	-0.6	i	-0.58	-33.3	-0.5
COC(=O)c1c(C)c[nH]c1C	1.1	i	0.3	.	0.6
COCCCN1C(=O)/C(=C\c2ccc3c(c2)OCO3)C(C(=O)OC)=C1C	-1.1	i	.	19.1	3.2*
Cc1cccc(-c2nnc3n2N=C(c2ccccc2)CS3)c1	6.6	i	-0.22	.	-0.6
O=[N+]([O-])c1ccc(N/N=C\c2cccn2-c2ccccc2)nc1	16.3	+	0.7	.	-0.1
Cc1ccc(NC(=O)CN(C)S(=O)(=O)c2cccs2)cc1F	-3.2	i	0.01	73.7*	0.3
Cc1ccc2c(n1)CC(C)(C)C/C2=N\O	2.9	i	.	90.5*	0.6
COc1ccc2sc(NC(C)=O)nc2c1	-7.6	i	-0.51	78.6*	1.8
O=C(O)CSc1nnc(COc2cccc3cccnc23)n1-c1cccc(C(F)(F)F)c1	68.3*	i	0.73	19.1	0.7
CCCc1cc(C(=O)Nc2cc(Br)ccc2O)no1	-1.6	i	0.26	0.0	3.1*
CCOc1ccccc1NC(=O)C1CC(=O)n2ncnc2N1 (centres undefined)	-7.6	i	-0.93	-10.7	1.5
Cc1nn(-c2ccccc2)nc1C(=O)Nc1nnc(C(F)(F)F)s1	-1.0	.	-0.45	.	1.7
O=C(Nc1ccsc1C(=O)N1CCCC1)c1ccccc1	-7.1	i	-0.44	90.9*	0.2
COC(=O)Cc1n[nH]c(=O)c2ccccc12	-1.4	i	.	35.7	3.5*
Cc1cc(-c2cccs2)c2c(N)c(C(=O)c3ccc4c(c3)OCO4)sc2n1	8.9	+	4.7*	.	1.4
COc1ccc(C(=O)O)cc1F	0.0	i	0.43	78.6*	1.5
CNC(=O)c1ccsc1NC(=O)c1ccc2c(c1)CCCC2	3.2	i	-2.19	75.6*	-0.3
O=C(O)C1CCCCC1C(=O)NCCC(c1ccccc1)c1ccccc1 (centres undefined)	4.6	i	0.23	-32.4	-0.7
O=[N+]([O-])c1cnccc1Nc1cccc(F)c1	-3.4	i	.	-122.7	1.3
O=C(O)c1nccnc1C(=O)Nc1ccccc1-c1ccccc1	2.6	.	.	.	0.3
Cc1cccc(C)c1OC(=O)C(c1ccccc1)c1ccccc1	-1.6	i	0.47	-7.1	1.8
COc1ccc(C2C3=C(CC(C)(C)CC3=O)Nc3c2c(=O)[nH]c2nc(C)nn32)cc1 (centres undefined)	0.6	i	.	27.3	1.1
Brc1ccc(N=C/C=C/C=C/Nc2ccc(Br)cc2)cc1	-1.4	i	-0.15	79.0*	1.6
SMILES	eIF4E-4G inh	Autophagy HCS	Insulin prom up	INS promoter inh	PERK inh
CCN(C(=O)CSc1nc2cc(C(=O)OC)ccc2c(=O)n1Cc1ccco1)c1cccc(C)c1	-20.9	i	4.54*	.	-0.2
COc1ccc2nc(N3C(=O)CNC3=S)sc2c1	-3.9	.	.	.	-0.9
Cc1nc(C)c(-c2csc(Nc3cccnc3)n2)s1	5.7	i	-0.61	87.1*	-1.2
COc1cccc(N/C(N)=N/c2nc(CSc3ccccn3)cc(=O)[nH]2)c1	-1.7	+	0.07	-463.6	1.1
CCOc1ccc(C(=O)NC(C(=O)NCC2CCCO2)C(C)C)cc1 (centres undefined)	-5.9	.	0.73	.	0.7
O=C(NCC1CCCO1)C(c1ccccn1)N(Cc1ccccc1Cl)C(=O)CN1C(=O)c2ccccc2S1(=O)=O (centres undefined)	0.7	+	.	.	-0.6
O=C(NNC1CC(=O)N(c2ccc3c(c2)OCCO3)C1=O)c1ccccc1 (centres undefined)	-9.3	i	0.08	40.0	1.1
O=c1c2ccccc2sn1-c1cc(S(=O)(=O)N2CCOCC2)ccc1N1CCOCC1	70.5*	i	0.95	7.1	-0.6
CCOc1ccc(C(=O)NCC(c2cccs2)N(C)C)cc1 (centres undefined)	-3.5	i	0.21	-5.6	0.0
O=C(NNS(=O)(=O)c1ccc(Cl)cc1)c1cccc(S(=O)(=O)N2CCOCC2)c1	-1.9	.	-0.27	.	0.8
O=C(Cn1c(=O)oc2ccccc21)c1ccccc1	1.8	i	1.17	72.6*	1.1
COc1ccc(C[C@H]2CN3C(=NC[C@H]3Cc3ccccc3)N2CCNC(=O)c2ccc(C)c(Br)c2)cc1	-2.9	.	0.03	.	.
O=[N+]([O-])c1ccc(N/N=C/c2ccc(OCc3cccc4ccccc34)cc2)nc1	-0.4	+	.	-145.0	0.0
CCOc1ccc2[nH]c(=O)c(CN(CCN3CCCC3)C(=S)Nc3ccccc3OCC)cc2c1	3.0	i	-0.12	.	0.0
CSc1ccc(/C=c2\s/c(=C\C(=O)C(C)(C)C)n(CC(=O)NCCC3=CCCCC3)c2=O)cc1	2.7	+	-0.59	-14.7	0.1
CCn1c(SCC(=O)O)nc2ccccc21	5.4	i	0.01	0.0	0.6
CC(=O)Nc1ccc(NC(=O)C(Cc2ccccc2)NC(=O)C2CCCCC2)cc1 (centres undefined)	8.0	i	0.42	64.3*	0.7
Cc1ccc(N2CC(C(=O)Nc3nccs3)CC2=O)cc1Cl (centres undefined)	-12.7	+	.	.	0.9
Cn1cc(/C=N/NC(=O)c2ccc(C#N)cc2F)c2ccccc21	0.8	i	0.07	.	-0.2
O=C(c1ccc(COc2ccccc2Cl)o1)N1CCN(Cc2ccc3c(c2)OCO3)CC1	1.5	+!	-0.19	18.8	-0.1
O=C(N/N=C\c1cn(-c2ccccc2)nc1-c1ccccc1)c1ccc(Br)o1	16.8	i	3.24*	-73.3	-0.2
Cc1cc(C)cc(-c2nnc(SCc3ccc(C(=O)O)cc3)o2)c1	-2.9	i	-0.66	.	1.0
O=C(NCC1CCCO1)C(c1ccncc1)N(Cc1ccc(F)cc1)C(=O)CN1C(=O)c2ccccc2S1(=O)=O (centres undefined)	-0.4	i	-0.46	-33.3	0.5
COc1ccc(C(=O)c2c(C)c3cc(C)ccc3n2CC(O)CN2CCOCC2)cc1 (centres undefined)	14.4	i	0.08	-18.8	-0.8
O=C(NCCCn1ccnc1)c1ccncc1	4.8	i	1.52	11.1	1.7

Bioassay records (PubChem BioAssay)
